Screening results (PubChem BioAssay)
Only some compounds are listed: those with a hit (about 9.4% of all), similar ones and a draw of the others.
SMN2 splice enh = SMN2 splice variant enhancement; HEK293 SMN2-luciferase splicing reporter, luminescence, 30-36 h; Potency, µM (doses to about 46.1 µM), inactives show at the top dose activity change, positive = activation, usual class: activators; hit rate 2.8% among 210,000; also: % of control where 0% means no effect; nearly all actives have a fitted effect of over 55% in size
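HEK293 cells carry an SMN2 minigene-luciferase reporter in which exon 7 inclusion puts luciferase in frame. Cells were seeded at 2000 cells/well, attached for 10-12 hours, then exposed to compounds for 30-36 hours at 37C before ONE-Glo luminescence.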
FLuc counter = inhibits or activates purified firefly luciferase, miR-21 counter-screen; P08659; purified FLuc, Km substrates, luminescence inhibition; Potency, µM (top dose mostly 57.5 µM), for inactives: at the top dose activity change, negative = inhibition, actives largely listed as inhibitors; hit rate 6.9% among 360,000;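 also: plate controls were vehicle for no effect and reference inhibitor for full effect; nearly all actives have a fitted effect of over 55% in size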
Target sequence (P08659 whole entry, looked up): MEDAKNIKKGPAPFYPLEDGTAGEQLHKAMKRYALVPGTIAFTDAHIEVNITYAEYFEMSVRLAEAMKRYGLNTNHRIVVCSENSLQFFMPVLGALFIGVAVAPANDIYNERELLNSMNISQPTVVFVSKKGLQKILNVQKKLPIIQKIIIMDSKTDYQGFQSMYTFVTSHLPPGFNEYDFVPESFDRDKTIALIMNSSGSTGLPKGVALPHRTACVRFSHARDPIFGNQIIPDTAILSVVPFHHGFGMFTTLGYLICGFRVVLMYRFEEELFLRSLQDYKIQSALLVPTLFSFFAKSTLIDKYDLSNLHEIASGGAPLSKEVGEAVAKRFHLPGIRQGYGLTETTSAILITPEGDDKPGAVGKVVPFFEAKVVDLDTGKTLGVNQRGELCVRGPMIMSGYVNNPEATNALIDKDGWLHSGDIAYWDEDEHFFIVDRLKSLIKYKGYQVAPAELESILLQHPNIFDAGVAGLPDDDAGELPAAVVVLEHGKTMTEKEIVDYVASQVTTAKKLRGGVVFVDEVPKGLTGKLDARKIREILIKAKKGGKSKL
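Purified P. pyralis luciferase (10nM final) with 10uM D-luciferin and 10uM ATP (Km levels) in 50mM Tris acetate pH 7.5, 10mM Mg acetate, 0.01% Tween-20, 0.05% BSA; qHTS 6-point titration, ~60 µM downward; luminescence read.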
Rab9 prom act = Rab9 promoter activation; Potency, µM (titrated, usually from 9.22 µM), for inactives: at the top dose activation, negative = inhibition, actives largely listed as activators; Huh7 Rab9 promoter-luciferase reporter, luminescence, 24 h; hit rate 2.8% among 320,000; AID 485297; also: % of control where 0% means no effect; nearly all actives have a fitted effect of over 60% in size
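Huh7 reporter line, Rab9 promoter upstream of luciferase. Compound exposure 24 h at 37 °C in reduced-serum medium with 10% FBS. Read-out: luminescence.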
ELG1 genotox = inducers of genotoxicity in HEK293T ELG1-luciferase cells; Potency, µM (titrated, usually from 46 µM), inactives show at the top dose activity change, positive = activation, most hits filed as activators; AID 504466; hit rate 1.3% among 330,000; HEK293T ELG1-luciferase reporter, luminescence, 16 h; also: % of control where 0% means no effect; nearly all actives have a fitted effect of over 60% in size
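Genotoxic stress is detected as increased luminescence from luciferase-tagged ELG1 in HEK293T cells, measured with ONE-Glo after a 16 hr treatment at 37 °C.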
ELG1 DNA repair = blocks ELG1-dependent DNA repair in HEK293T cells | HEK293T ELG1-luciferase reporter, luminescence, 16 h; DNA damage induced by 5-fluorouridine | Potency, µM (series often up to 46.1 µM), without a hit: at the highest dose activity change, negative = inhibition, usual class: inhibitors | hit rate 2.3% among 330,000; also: % is scaled to controls: 0 for no effect and ±100 for the full control effect; nearly all actives have a fitted effect of over 55% in size
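In this reporter screen, reduction of luminescence relative to DMSO vehicle indicated activity. Compounds and 5-fluorouridine were added together to 2,000 cells per well, incubated for 16 hr at 37 °C, then developed with ONE-Glo.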
NPC1 prom act = activates the NPC1 promoter; AID 485313; hit rate 2.4% among 320,000; Huh7 NPC1 promoter luciferase reporter, 24 h; Potency, µM (doses to about 9.22 µM), inactives show at the top dose activation, most hits filed as activators; also: % of control where 0% means no effect; nearly all actives have a fitted effect of over 60% in size
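Huh7 reporter cells (NPC1 promoter driving luciferase) are dosed with compound for 24 h at 37 °C, 5% CO2; luciferase detection reagent is then added and luminescence measured after 10 min at ambient temperature.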
* = called active by the depositor; ? = inconclusive; . = no result shown; [ ] = remark or other dose. Calls follow the shape of the dose curve; as a rule, active = well fitted curve in the direction sought with a large enough effect; inconclusive = small, poorly fitted or top-dose-only effect, or another doubt; inactive = no such curve, though single readings can be large; an effect the other way counts as inactive or inconclusive. Potency is read from the fitted curve at half-maximal effect.

SMILES | SMN2 splice enh | FLuc counter | Rab9 prom act | ELG1 genotox | ELG1 DNA repair | NPC1 prom act
Cc1cccc(-c2cc(C(=O)NCCCn3ccnc3)c3ccccc3n2)c1 | -12% | 15µM* | -3% | 2% | 3% | -1%
Cc1ccc2scc(N3CCCC(C)C3)c(=O)c2c1 (stereo not drawn) | . | 0.76µM* | . | . | . | .
O=C(CCc1nnc(CCCc2ccccc2)o1)N1CCCCCC1 | . | 21µM* | ? | ? | ? | ?
C[C@H](NC(=O)c1nc[nH]c1C(=O)NCc1ccc(CNC(=O)OC(C)(C)C)cc1)c1ccccc1 | . | 3% | 0% | -8% | 18µM* | 2%
OCc1cc2c(cn1)[nH]c1ccccc12 | -10% | . | . | . | . | .
Cc1cc(S(=O)(=O)NCCc2csc(-c3cccc(F)c3)n2)ccc1F | . | -12% | . | . | . | .
Cc1ccc(NC(=O)CSc2nnc3[nH]c(=O)cc(-c4ccccc4)n23)cc1Cl | . | 0.67µM* | . | . | . | .
Cc1ccc(C)c(NC(=O)CN2C(=O)c3cccc4cccc2c34)c1 | -9% | 1% | . | . | . | .
O=C(NCc1ccc(F)cc1)c1c(O)nc2ccccn2c1=O | 10% | 3% | . | . | . | .
Cc1cc(=O)[nH]c2nnc(SCc3cccc(C(F)(F)F)c3)n12 | . | 5% | . | . | . | .
Cc1cc(C)c2c(CC(=O)Nc3ccc(S(=O)(=O)N4CCCC(C)C4)cc3)coc2c1 (stereo not drawn) | 14% | -3% | . | . | . | .
CCOc1cc(C(=O)OCc2cc(=O)n3c(C)csc3n2)cc(OCC)c1OCC | . | -1% | . | . | . | .
COc1ccc(OCCCSc2ncccn2)cc1 | 25µM* | 13µM* | ? | 10µM* | ? | ?
Cc1nc2c3cc(F)ccc3n(Cc3ccc(F)cc3)c2s1 | 4% | 0% | -2% | 3% | -5% | -6%
Cc1cc(C)cc(N2C(=O)CSC23C(=O)N(CC(=O)NCCc2ccccc2)c2ccccc23)c1 (stereo not drawn) | . | -8% | . | . | . | .
O=Nc1ccc(NOC(=O)c2ccccc2)cc1 | -38% | 0.095µM* | -3% | -3% | -18% | -3%
Cc1cccc(/N=C/c2nc(-c3ccccc3Br)oc2O)n1 | -22% | 7.6µM* | -2% | 2% | 7% | -1%
COc1ccc(-n2nc(C(=O)NCC(=O)N3CCN(Cc4ccccc4)CC3)c3ccccc3c2=O)cc1 | . | ? | -3% | -16% | ? | -3%
Cc1c(Cl)cccc1NC(=O)Nc1ccccc1C(N)=O | -24% | -10% | -6% | 7% | 0% | -8%
N/C(=N\OC(=O)CC1CCCCC1)c1cccc(Br)c1 | . | 2.7µM* | 16% | 16% | ? | 14%
Cc1cccc(C)c1NC(=O)CSc1nccn1C | -2% | -3% | . | . | . | .
COc1cccc(C(=O)Nc2ccccc2C(=O)OCc2cc(=O)n3c(C)csc3n2)c1 | . | -5% | . | . | . | .
Cc1ccc(N(C)C(=O)Cn2cc(S(=O)(=O)N3CCCC3)c(S(=O)(=O)N3CCCC3)c2)cc1 | . | -5% | . | . | . | .
C/C(=N\NC(=O)COc1ccccc1[N+](=O)[O-])c1cccc(NC(=O)c2ccncc2)c1 | . | ? | 13% | -17% | 9.2µM* | 9%
O=C(CN1C(=O)COc2ccc(S(=O)(=O)N3CCCCCC3)cc21)NCCc1ccccc1 | . | -12% | . | . | . | .
O=C(NCCCN1CCCC1=O)c1cc2c(s1)CCCCC2 | . | 17µM* | ? | ? | ? | 29%
Cc1csc(NC(=O)/C=C/c2ccc(C)o2)n1 | 20µM* | 11µM* | 27% | 18% | ? | 15%
